Results on 71 compounds are retold here after ChEMBL document CHEMBL4513216, “Probing the Open Global Health Chemical Diversity Library for Multistage-Active Starting Points for Next-Generation Antimalarials” (ACS Infect Dis, 2020).

Structures are written as SMILES. Hit rate of the full screen: of about 69,000 compounds, about 8,600 (12%) showed an effect of 50% or more. The full list was thinned out, with strong results kept by preference.

In this assay the test system is Plasmodium berghei. Put plainly: Screen against P. berghei liver stage (PbLuc), transformed with Luciferase, at 10uM. It is filed as functional, HepG2. Conditions: tested at 10 uM.
With `Fc1cccc(N2CCOC3(CCCN(c4nncs4)C3)C2)c1` (stereo unspecified), the INHIBITION was -22.5%.

Turning to `CCc1nc2ccccc2c(=O)n1CC1(O)CCN(C(=O)C(C)C)CC1`, the INHIBITION is 35.2%.

As to `CN(C)[C@H]1CCCCN(C(=O)c2cccc(-c3cccc(F)c3)c2)C1`, the INHIBITION came out at 60.4%. The result for `O=C(NC1CCCCC1)N1CCCC1c1nnc2n1CCNC2` (stereo unspecified) reads 32.5%; that for `COc1cccc(CCCNC(=O)N2CCC(O)(C(F)(F)F)C2)c1` (stereo unspecified), 41.4%; that for `CSCc1noc(CNC2CCCC(C)(C)C2)n1` (stereo unspecified), 16.9%. As for `CN1CC(=O)N(c2cccnc2)CC12CCN(C(=O)c1cccnc1)C2` (stereo unspecified), the figure is -13.3%; as for `CC(C)(C)NC(=O)NC(=O)CN1C=Nc2ccccc2S1(=O)=O`, 44.3%; as for `O=C(NC1CCN(c2nccs2)CC1)c1cccs1`, 22.2%.

As to `Cc1nnc(CN(Cc2cccc3c2OCO3)CC2CCCO2)n1C` (stereo unspecified), the INHIBITION was -31.5%. The result for `Cc1c(C(=O)NS(=O)(=O)c2ccc(F)cc2)cnn1CC(C)C` reads 56%.

In the case of `Fc1ccccc1Cc1noc(CN2CCC(N3CCSCC3)CC2)n1`, the INHIBITION worked out at 75.2%.

Take `O=C(c1ccc2c(c1)CCCC2)N1CCCC(n2cncn2)C1` (stereo unspecified): the INHIBITION stood at 19.6%. Take `c1ccc2oc(CN3CCOC(Cn4cccn4)C3)nc2c1` (stereo unspecified): the INHIBITION was found to be -51.5%. The result for `CCn1nnc(NCc2cc(Br)cc(Br)c2OC)n1` reads 61.1%; that for `NC(=O)c1cc2c(nc1N)CCN(C(=O)C1CCCCC1)C2`, 62.9%. As for `O=C(O)CSc1nnc(-c2cn[nH]c2)n1-c1ccccc1Cl`, the figure is 9.87%; as for `COc1ccc(-c2n[nH]cc2CN(C)Cc2nnc(C)o2)c(F)c1`, 23.8%. As for `Cc1ccnc(N2CCN(Cc3ccccc3)CC(O)C2)c1` (stereo unspecified), the figure is 43.9%; as for `COCc1ccccc1CNCc1c(C(C)C)nn(C)c1N(C)C`, 20.85%; as for `O=C(c1ccccc1)N1C[C@H]2CC[C@@H](C1)N(Cc1cc(F)ccc1Cl)C2`, 25%. For `Cc1cnn(CC2CN(Cc3nc(C)c4ccccc4n3)CCO2)c1` (stereo unspecified), the INHIBITION is 35.3%. As for `c1cc(CN2CCCC(c3nnc(-c4cnccn4)o3)C2)ccn1` (stereo unspecified), the INHIBITION is reported as 26.8%. As to `CN(c1ccc(C(C)(C)C)cc1)S(=O)(=O)c1cc(C(=O)O)cs1`, the INHIBITION was 20.6%.

As to `Cc1nc2ncc3c(=O)n(C)ccc3n2n1`, the INHIBITION was determined as 0.647%. The result for `Cc1nc(N2CCN3CCCCC3C2)nc2cc(S(C)(=O)=O)ccc12` (stereo unspecified) reads 20.6%; that for `CCc1nc(N)sc1C(=O)N1CCCC(COc2cccc(C)c2)C1` (stereo unspecified), -24.8%. The result for `CCOC(=O)C1CC2(CCCCC2)N2CCC(=O)N12` (stereo unspecified) reads 54%; that for `CCCNC(=O)c1ccc(S(=O)(=O)NC2(COC)CCCC2)cc1`, 56.3%; that for `COCc1cc(N(C)Cc2cc(C(C)(C)C)n[nH]2)ncn1`, -30.5%. `NC(=O)c1cccc(NC(=O)CSc2ccc3c(c2)CCC3)c1`: the INHIBITION is reported as 40.6%. For `Cc1noc(C(C)N2CCN(c3ncnc4ccccc34)CC2)n1` (stereo unspecified), the INHIBITION is listed as 51.3%. For `CN1CCOC(c2cncc(CCC(N)=O)n2)C1` (stereo unspecified), the INHIBITION was -0.232%. The result for `CCOc1ccc(C(=O)Nc2c(C)nc3ccc(Cl)cn3c2=O)cc1` reads 51.6%. As for `CCOC(=O)CNC(=O)NCc1cccn1Cc1ccc(F)cc1`, the figure is 16.8%; as for `CC(C)C(=O)NCc1ccc(N2CCCC2)nc1`, -24.2%; as for `CCc1ccc(S(=O)(=O)Nc2cn(C)cc(Br)c2=O)cc1`, 25.3%. In the case of `Cc1cc(C(=O)N2CCCC3(COCCN(c4ncccn4)C3)C2)[nH]n1` (stereo unspecified), the INHIBITION is recorded as 33.4%. The result for `Cc1ccccc1-c1cc(C(=O)N2CCCC(n3ccnc3C)C2)[nH]n1` (stereo unspecified) reads 66.7%; that for `CCOc1ccc(S(=O)(=O)C(C)C(=O)Nc2cc(C)no2)cc1` (stereo unspecified), -11.9%.

On to `CN(CC(=O)NCC1CCCO1)Cc1nc2c(s1)CCCC2` (stereo unspecified), for which the INHIBITION is 57.1%.

As to `COc1c(Br)c(CC2CC(CO)=NO2)c(Br)c2c1OCO2` (stereo unspecified), the INHIBITION was found to be 42.4%. As for `Cn1nc(Cn2cccn2)c2c1CN(Cc1ccoc1)C2`, the figure is 20.1%; as for `O=C(NCCN1CCC(c2cccs2)CC1)c1ccc(F)cc1Cl`, 56.6%. Turning to `CC(C)(O)CN1CCC(=O)N(Cc2ccco2)Cc2cc(F)ccc21`, the INHIBITION is listed as -17.1%. As for `COc1cccc(CN2CCC3(CC2)CCN(c2ncccn2)C3)c1`, the figure is 11.3%; as for `CCOCC1CCN(C(=O)C(c2ccc(F)cc2)N(C)C)CC1` (stereo unspecified), 17.5%. The result for `CCc1nccn1-c1cncc(C2CCN(C(=O)COC)CC2)n1` reads -22.6%; that for `Cc1cnn(CC2CCCN2C(=O)CCc2ccc3c(c2)OCO3)c1` (stereo unspecified), 9.64%; that for `CN1CCCC(c2cccc(-c3ccccc3F)n2)C1` (stereo unspecified), 31.15%.

On to `COCCN1CCn2cc(CN(C)Cc3ccco3)nc2C1`, for which the INHIBITION was determined as 73%. As for `CC(Nc1cccc(CN2CCOC2=O)c1)C(=O)Nc1cccc(F)c1` (stereo unspecified), the figure is 28.15%. As for `c1cc(CCNc2ccc(CC3CCNC3)cn2)ccn1` (stereo unspecified), the figure is 19.3%; as for `CC(C)N1CCCCC1c1cc(CO)[nH]n1` (stereo unspecified), -8.24%. As for `c1ccc(CCCN2CC(n3cccn3)C2)cc1`, the figure is -5.81%; as for `COc1ccccc1COCC(O)CN(C)Cc1cccc(Cl)c1` (stereo unspecified), 24.6%; as for `Cc1cc(Cn2c(=O)c3c(C(F)(F)F)cc(C)nc3n2C)on1`, 4.81%. Regarding `CSc1ncc(C(=O)N2CCC(O)(CN3CCOCC3)C(C)(C)C2)cn1` (stereo unspecified), the INHIBITION came out at 40.6%. As for `COc1cc2c(nn1)CCN(Cc1noc(CC(C)C)n1)C2`, the figure is 17.4%; as for `O=C(NC[C@@H]1CCCO1)c1ccc(S(=O)(=O)N[C@@H]2CCNC2)cc1`, 2.55%; as for `CC(C)C1CN(S(=O)(=O)C2CC2)CCCN1Cc1ccc(F)cc1` (stereo unspecified), 45.6%.

On to `O=C(Nc1ccncc1)NC1CCN(c2ccccc2OC(F)F)C1` (stereo unspecified), for which the INHIBITION came out at 79%.

As to `COc1cccc(OCC(=O)N2CCC3(CC2)[C@H](O)C[C@@H]3OC)c1`, the INHIBITION is reported as -14.1%. On to `O=C(Cc1ccccn1)N1CCC2(CC1)CN(CC1CC1)C(=O)CO2`, for which the INHIBITION is 15.3%. The result for `CCC(CO)N(Cc1ccncc1)Cc1c[nH]nc1-c1ccc(F)cc1` (stereo unspecified) reads 57.6%; that for `O=c1[nH]c2cn(-c3ccc(Br)cc3)c(=O)n2[nH]1`, 31.6%. As for `COC(=O)COc1nc(C(C)C)no1`, the figure is 7.25%. As for `CCC(=O)N1CCC2(CC1)COCCN2Cc1ccc(F)cc1`, the figure is 66%; as for `CC(C)Cc1nc(C[S+]([O-])CC(=O)NCc2ccccc2)no1` (stereo unspecified), -5.1%; as for `CC(C)c1nc(CN2CCOC(Cn3cncn3)C2)cs1` (stereo unspecified), -33.9%.

Take `O=C(Cc1ccccc1F)N1CCN(C(=O)c2ccoc2)CC1`: the INHIBITION worked out at 16.6%.
